Screens: PubChem, National Center for Advancing Translational Sciences (NCATS)
HP1b chromo inh: HP1-beta chromodomain-methylated histone interaction inhibition. AlphaScreen HP1-beta / biotin-H3K9me3 peptide binding. actives 0.56% (n = 390,000). P83916. Potency, µM (top dose mostly 114 µM), inactives show at the top dose activity change, negative = inhibition, usual class: inhibitors; note: nearly all actives have a fitted effect of over 70% in size
Target sequence (P83916 whole entry, looked up): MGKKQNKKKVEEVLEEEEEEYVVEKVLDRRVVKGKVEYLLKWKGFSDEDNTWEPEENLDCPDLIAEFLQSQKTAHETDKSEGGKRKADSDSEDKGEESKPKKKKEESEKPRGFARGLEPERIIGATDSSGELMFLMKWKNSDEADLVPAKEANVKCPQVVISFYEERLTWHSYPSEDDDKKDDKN
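HP1-beta protein (50 nM final) preincubated 30 min at room temperature with biotinylated H3(1-18)K9me3 peptide (50 nM) in PBS pH 7.4, 0.01% Tween-20, then compound added for 30 min. AlphaScreen streptavidin donor/nickel chelate acceptor beads (10 ug/mL final), 30 min dark, luminescence read.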
BAZ2B block: inhibitors of human BAZ2B bromodomain. actives 4.4% (n = 360,000). Potency, µM (titrated, usually from 114 µM), without a hit: at the highest dose activity change, negative = inhibition, hits mostly inhibitors. AlphaScreen BAZ2B-H3K14Ac peptide displacement. AID 504333; note: % is set by controls: 0 for no effect and ±100 for the full control effect; nearly all actives have a fitted effect of over 60% in size
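BAZ2B 50 nM plus b-H3(5-23)K14Ac 50 nM, PBS pH 7.4/0.01% Tween-20, 30 min RT; compound added (max 110 uM), 30 min RT; streptavidin donor/Ni-chelate acceptor beads 10 ug/mL final, 20 min dark; AlphaScreen read.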
JMJD2A Tudor inh: JMJD2A Tudor domain (human) inhibition; actives 4.4% (n = 390,000); O75164; AlphaScreen JMJD2A-Tudor / H3K4me3 peptide binding; Potency, µM (titrated, usually from 114 µM), for inactives: top-dose activity change, negative = inhibition, hits mostly inhibitors; note: % is set by controls: 0 for no effect and ±100 for the full control effect; nearly all actives have a fitted effect of over 50% in size
12-LOX inh: ALOX12 (human) lipoxygenase inhibition; purified 12hLO, xylenol orange hydroperoxide absorbance; Potency, µM (titrated, usually from 108 µM), without a hit: at the highest dose activity change, negative = inhibition, actives largely listed as inhibitors; actives 1.1% (n = 580,000); P18054; note: % is set by controls: 0 for no effect and ±100 for the full control effect
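Purified human 12hLO at 150 nM in 25 mM Hepes, 0.01% Triton X-100, pH 7.0, preincubated 15 min at room temperature with compound. Reaction started with 40 uM arachidonic acid, 30 min at room temperature. Hydroperoxide measured by Fe-xylenol orange, 573/405 nm absorbance ratio.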
Sfp PPTase inh: inhibitors of Bacillus subtilis Sfp phosphopantetheinyl transferase | Biochemical Sfp PPTase activity, qHTS | Potency, µM, for inactives: largest response in the series, negative = inhibition, hits mostly inhibitors | Q9F4F7 | actives 3.5% (n = 310,000);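 note: the enzyme is Sfp with the accession as filed and its product quenches rhodamine fluorescence; 0% = enzyme reaction without inhibitor and -100% = no enzyme wells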
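Reaction rates are the 30-min fluorescence difference (ex 525, em 598 nm) in wells containing 15 nM Sfp, 5 uM rhodamine-CoA and 12.5 uM BHQ-2-YbbR at pH 7.6 with 10 mM MgCl2.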
G9a block: G9a (human) methyltransferase inhibition; Potency, µM (titrated, usually from 102 µM), for the others: at the highest dose activity, negative = inhibition, hits mostly inhibitors; actives 8.8% (n = 350,000); G9a H3K9 monomethylation, AlphaScreen, 2 h; note: % is set by controls: 0 for no effect and ±100 for the full control effect; nearly all actives have a fitted effect of over 75% in size
Target sequence (Q96KQ7 913-1193 limits assumed): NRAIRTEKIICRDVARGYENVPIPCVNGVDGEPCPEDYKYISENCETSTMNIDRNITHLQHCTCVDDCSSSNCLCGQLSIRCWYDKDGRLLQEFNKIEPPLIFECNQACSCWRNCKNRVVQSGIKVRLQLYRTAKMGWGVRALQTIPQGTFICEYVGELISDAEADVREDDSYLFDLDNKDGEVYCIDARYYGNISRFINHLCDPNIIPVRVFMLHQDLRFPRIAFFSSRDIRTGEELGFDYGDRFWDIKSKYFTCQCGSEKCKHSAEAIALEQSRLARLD
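Enzyme 20 nM + cpd, 15 min RT; add b-H3K9 pep 500 nM / SAM 20 uM; 2 h RT; anti-H3K9me1 Ab 0.5 ug/mL + SA donor / anti-rabbit acceptor beads 20 ug/mL each, 10 min; AlphaScreen read.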
* marks the source's active call; other numbers are inactive results; ? = inconclusive; . = no result shown; [ ] = another dose, or the depositor's remark. Hits are enriched below; roughly 8.7% of the tested compounds scored in any of these assays. Calls come from the whole dose curve; as a rule, active = well fitted curve in the direction sought with a large enough effect; inconclusive = small, poorly fitted or top-dose-only effect, or another doubt; inactive = no such curve, though single readings can be large; an effect the other way counts as inactive or inconclusive. Potency is the fitted concentration of half-maximal effect.

SMILES	HP1b chromo inh	BAZ2B block	JMJD2A Tudor inh	12-LOX inh	Sfp PPTase inh	G9a block
Cc1cccc(C)c1Nc1c(-c2ccccn2)nc2ccccn12	?	25µM*	45µM*	?	16%	40µM*
Oc1ccc(/C=N/N2CCCCC2)c(O)c1O	-22%[57 µM]	?	8.9µM*	2%	7.9µM*	1.6µM*
O=C1Nc2ccccc2OCC12CCN(Cc1ccc(F)cc1)CC2	.	.	.	53%	.	.
Cc1ccc(N2C(SCC(=O)O)=NC(=Nc3cccc(C)c3)C23CCCC3)cc1	14µM*	20µM*	10µM*	-10%	?	-46%
O=C1c2ccccc2C2=Nc3ccccc3SC(c3ccc(Cl)cc3)C12 (stereo unspecified)	?	10µM*	?	27%	1%	11µM*
COc1cccc(NC(=O)CCS(=O)(=O)c2cc(-c3cc(C)no3)ccc2OC)c1	.	.	.	18%	.	.
O=S(=O)(c1ccc(NC(=S)NCc2ccco2)cc1)N1CCCCC1	-7%	-38%	-31%	?	9%	56µM*
Cc1ccccc1CSc1nnc(-c2ccco2)n1Cc1ccco1	-9%	50µM*	?	?	-11%	23%[0.501 µM]
Cc1cccc(S(=O)(=O)NNC(=O)c2sc(C)nc2C)c1	6%	-22%	10µM*	-12%	-2%	?
O=C(COc1ccc2nc3n(c(=O)c2c1)CCC3)NC1CCCCCC1	.	.	.	-4%	.	.
Cc1cc(/C=N/Nc2nc(N)ncc2[N+](=O)[O-])c(C)n1-c1ccccc1F	.	-13%	.	.	50µM*	28%[59 µM]
Cc1ccc(C(=O)N/N=C/c2c(O)ccc3ccccc23)cn1	41%	0%	?	0%	9%	?
CC/C(=C\c1ccc(N(C)C)cc1)c1ccncc1	?	.	22µM*	-5%	.	.
CCS(=O)(=O)N1CCC(N2C(=O)[C@H](OCCOC)[C@@H]2c2ccncc2)CC1	.	.	.	5%	.	.
CSC1=N/C(=C\c2ccc(F)cc2)C(=O)S1	19%	-39%	-8%	-21%	-20%	?
Cc1cccc(N=c2c([N+](=O)[O-])nn(-c3ccc(Cl)cc3)n2O)c1	3%	10µM*	-9%	-13%	14%	28µM*
COc1cccc(/C=N/n2c(-c3cc(C)[nH]n3)n[nH]c2=S)c1OC	4%	-36%	1.8µM*	?	-29%	.
COC(=O)c1cc(C(=O)OCC(=O)c2ccc3c(c2)NC(=O)CO3)cc([N+](=O)[O-])c1	17%	-6%	-17%	-10%	.	50µM*
CN(CC(=O)N1c2ccccc2NC(=O)CC1C(F)(F)F)Cc1ccccc1Cl (stereo unspecified)	.	.	.	15%	.	.
CC(=O)NC1=NN(C(C)=O)C(c2ccccc2OCc2ccccc2)S1 (stereo unspecified)	.	.	.	5%	.	.
COc1ccc(/C=N\NC(=O)c2cc(O)c(O)c(O)c2)cc1COc1ccc(C(=O)OCC(C)C)cc1	-7%	56µM*	?	0%	?	22µM*
O=C(c1ccco1)N1CCN(C(=O)c2ccc(COc3ccc4c(c3)CCC4)o2)CC1	10%	50µM*	?	8%	-12%	1%[0.0925 µM]
CCCCOC(=O)/C(C#N)=C/c1ccc(-c2ccccc2)o1	.	.	.	-12%	.	.
COc1cc(CN2C[C@@H](CO)[C@H](NC(=O)c3ccccc3)C2)ccc1F	.	.	.	41%	.	.
N#Cc1sc2nc(-c3cccs3)cc(-c3ccccc3)c2c1N	158%	60%	60%	-14%	45µM*	-18%[2.33 µM]
SMILES	HP1b chromo inh	BAZ2B block	JMJD2A Tudor inh	12-LOX inh	Sfp PPTase inh	G9a block
Cc1ccc(-c2ccc(CCC(=O)O)n2-c2ccc(C(=O)O)cc2)cc1	22%	?	-17%	-13%	56µM*	32µM*
CSc1ccc(/C=N/Nc2cccc(C(=O)O)c2)cc1	10µM*	8.9µM*	4µM*	.	12%	4µM*
CCCCc1nc2ccccc2n1CC(O)c1ccc(F)cc1 (stereo unspecified)	.	.	.	9%	.	.
CC(=O)C1=C(C)NC(SCC(N)=O)=C(C#N)C1c1sccc1C (stereo unspecified)	30%	0%	?	92%	-2%	-25%[59 µM]
Cc1nc2ccc(C(=O)NCC(C)C)cc2nc1C	.	.	.	13%	.	.
CCOC(=O)c1sc2cc([N+](=O)[O-])cc(SCC(=O)OC)c2c1N	?	40µM*	45µM*	?	?	7.9µM*
CC1(C)CC(=O)c2sc(NS(=O)(=O)Cc3ccccc3)nc2C1	-13%	4%	-28%	?	2%	11µM*
O=C(CSc1ccccc1)NCC(c1ccco1)N1CCCCC1 (stereo unspecified)	13%	-20%	-10%	4%	.	3%[12.7 µM]
CCn1c(SCC(=O)Nc2ccccc2F)nnc1-c1ccoc1C	13%	-12%	-11%	0%	14%	2%
C[C@@H](C(=O)O)[C@H]1C[C@]1(C)[C@H](NC(=O)OCc1ccccc1)c1ccccc1	19%	-10%	-17%	6%	8%	79µM*
CCN(Cc1ccncc1)C(=O)c1c(OCC2CC2)cc(=O)n2c1CCCCC2	.	.	.	84%	.	.
Cc1ccc(-c2nnc(CN3CCC(c4ccn[nH]4)CC3)o2)cc1	.	.	.	-1%	.	.
c1ccc(-c2ccc(OCCOCCn3cncn3)cc2)cc1	?	50µM*	32µM*	?	-19%	?
COCCNC(=O)[C@@H]1C[C@H](Oc2ccccc2)CN1C(=O)Nc1ccc2c(c1)OCCO2	.	.	.	75%	.	.
S=c1[nH]nc(-c2ccc(Cl)cc2Cl)n1Cc1ccccc1	?	-6%	13µM*	?	?	?
CC(C)(C)c1oc(C(N)=O)cc1CN1CCC2(CCCNC2=O)C1 (stereo unspecified)	.	.	.	56%	.	.
c1csc(-c2noc(CN3CCCC3c3ccsc3)n2)c1 (stereo unspecified)	.	.	.	-2%	.	.
COc1ccc(S(=O)(=O)Nc2nc3c(s2)C(=O)CC(C)(C)C3)cc1	15%	22%	-6%	-22%	16%	-30%[59 µM]
CNc1ncc(C(=O)N2CCCC(CCc3ccc(F)cc3)C2)cn1 (stereo unspecified)	.	.	.	-3%	.	.
CC(NC(=O)c1cc(F)cc(F)c1)C1CC2CCC1C2 (stereo unspecified)	.	.	.	-22%	.	.
O=[N+]([O-])c1ccc(/C([O-])=C(/C(=S)NCc2ccco2)[n+]2ccccc2)cc1	-5%	?	-33%	-31%	8.9µM*	35µM*
Cc1ccc(CNC(=O)CN2CCCC(C)C2)cc1 (stereo unspecified)	20%	35%	-4%	-24%	2%	13%
c1ccn2c(SCc3ccc4c(c3)OCCO4)nnc2c1	32%	?	-6%	-7%	?	56µM*
